Source: PMC5540273 (PLoS ONE, 2017)
Several values for one entry are separate records, joined by “and”; a condition that tells them apart may be missing. Equal values may be shown once. Read-outs that look alike come from different tables or passages of the source.

What was measured:
ERK4 = test system: T1, ERK4; details: concentration: 1 μM, replicates: in singlicate; n = 1
T1 construct: gene MAPK4

ERK5 = test system: T2, ERK5; details: concentration: 1 μM, replicates: in singlicate; n = 1
T2 construct: gene MAPK7

ERK8 = test system: T3, ERK8; details: concentration: 1 μM, replicates: in singlicate, n = 1
T3 construct: gene MAPK15

ERN1 = details: concentration: 1 μM, replicates: in singlicate; n = 1
FAK = test system: T4, FAK; details: concentration: 1 μM, replicates: in singlicate; n = 1
T4 construct: gene PTK2

FER = details: concentration: 1 μM, replicates: in singlicate, n = 1
FES = details: concentration: 1 μM, replicates: in singlicate, n = 1
FGFR1 = details: concentration: 1 μM, replicates: in singlicate; n = 1
FGFR2 = details: concentration: 1 μM, replicates: in singlicate; n = 1
FGFR3 = details: concentration: 1 μM, replicates: in singlicate, n = 1
FGFR4 = details: concentration: 1 μM, replicates: in singlicate; n = 1
FGR = details: concentration: 1 μM, replicates: in singlicate, n = 1
FLT1 = details: concentration: 1 μM, replicates: in singlicate, n = 1
FLT3-autoinhibited = details: concentration: 1 μM, replicates: in singlicate, n = 1
FLT3 = details: concentration: 1 μM, replicates: in singlicate, n = 1
FLT4 = details: concentration: 1 μM, replicates: in singlicate; n = 1
FRK = details: concentration: 1 μM, replicates: in singlicate, n = 1
FYN = details: concentration: 1 μM, replicates: in singlicate, n = 1
GAK = details: concentration: 1 μM, replicates: in singlicate, n = 1
GCN2(Kin.Dom.2,S808G) = test system: T5, GCN2(Kin.Dom.2,S808G); details: concentration: 1 μM, replicates: in singlicate, n = 1
T5 construct: gene EIF2AK4
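Note: KINOMEscan kinase panel screen.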

Cn1ccc2ncnc(Oc3ccc(NC(=O)Nc4cccnc4)c(Cl)c3)c21
%Inh (ERK4): 0%
%Inh (ERK5): 5%
%Inh (ERK8): 0%
%Inh (ERN1): 37%
%Inh (FAK): 0%
%Inh (FER): 0%
%Inh (FES): 16%
%Inh (FGFR1): 0%
%Inh (FGFR2): 0%
%Inh (FGFR3): 0%
%Inh (FGFR4): 0%
%Inh (FGR): 0%
%Inh (FLT1): 2%
%Inh (FLT3-autoinhibited): 0%
%Inh (FLT3): 0%
%Inh (FLT4): 37%
%Inh (FRK): 0%
%Inh (FYN): 0%
%Inh (GAK): 0%
%Inh (GCN2(Kin.Dom.2,S808G)): 0%

Fc1ccc(Nc2nccc(-c3c(-c4ccc(Cl)cc4)nn4ncccc34)n2)cc1F [GW829058]
%Inh (ERK4): 23%
%Inh (ERK5): 0%
%Inh (ERK8): 0%
%Inh (ERN1): 48%
%Inh (FAK): 17%
%Inh (FER): 9%
%Inh (FES): 19%
%Inh (FGFR1): 13%
%Inh (FGFR2): 15%
%Inh (FGFR3): 9%
%Inh (FGFR4): 5%
%Inh (FGR): 12%
%Inh (FLT1): 8%
%Inh (FLT3-autoinhibited): 14%
%Inh (FLT3): 40%
%Inh (FLT4): 1%
%Inh (FRK): 32%
%Inh (FYN): 7%
%Inh (GAK): 14%
%Inh (GCN2(Kin.Dom.2,S808G)): 3%

Clc1cccc(-c2nc(Nc3ccncc3)c3ccccc3n2)c1 [GW873004]
%Inh (ERK4): 0%
%Inh (ERK5): 0%
%Inh (ERK8): 23%
%Inh (ERN1): 0%
%Inh (FAK): 11%
%Inh (FER): 16%
%Inh (FES): 16%
%Inh (FGFR1): 37%
%Inh (FGFR2): 11%
%Inh (FGFR3): 0%
%Inh (FGFR4): 0%
%Inh (FGR): 55%
%Inh (FLT1): 34%
%Inh (FLT3-autoinhibited): 0%
%Inh (FLT3): 17%
%Inh (FLT4): 52%
%Inh (FRK): 29%
%Inh (FYN): 0%
%Inh (GAK): 3%
%Inh (GCN2(Kin.Dom.2,S808G)): 0%

Oc1ccc2ncnc(Nc3ccc(OCc4ccccc4)cc3)c2c1 [GI262866]
%Inh (ERK4): 0%
%Inh (ERK5): 0%
%Inh (ERK8): 57%
%Inh (ERN1): 19%
%Inh (FAK): 0%
%Inh (FER): 0%
%Inh (FES): 0%
%Inh (FGFR1): 0%
%Inh (FGFR2): 0%
%Inh (FGFR3): 0%
%Inh (FGFR4): 66%
%Inh (FGR): 4%
%Inh (FLT1): 29%
%Inh (FLT3-autoinhibited): 0%
%Inh (FLT3): 60%
%Inh (FLT4): 21%
%Inh (FRK): 0%
%Inh (FYN): 7%
%Inh (GAK): 0%
%Inh (GCN2(Kin.Dom.2,S808G)): 15%

COc1ccc(-c2oc3ncnc(N)c3c2-c2ccc(OC)cc2)cc1 [SB-589132]
%Inh (ERK4): 27%
%Inh (ERK5): 0%
%Inh (ERK8): 0%
%Inh (ERN1): 18%
%Inh (FAK): 0%
%Inh (FER): 5%
%Inh (FES): 0%
%Inh (FGFR1): 0%
%Inh (FGFR2): 3%
%Inh (FGFR3): 0%
%Inh (FGFR4): 3%
%Inh (FGR): 43%
%Inh (FLT1): 21%
%Inh (FLT3-autoinhibited): 18%
%Inh (FLT3): 13%
%Inh (FLT4): 12%
%Inh (FRK): 17%
%Inh (FYN): 46%
%Inh (GAK): 48%
%Inh (GCN2(Kin.Dom.2,S808G)): 41%

Cc1ccc(NC(=O)c2cccc(C#N)c2)cc1-c1ccc(C(=O)Nc2ccncc2)cc1 [GSK1398463]
%Inh (ERK4): 25%
%Inh (ERK5): 96.8%
%Inh (ERK8): 38%
%Inh (ERN1): 15%
%Inh (FAK): 0%
%Inh (FER): 3%
%Inh (FES): 17%
%Inh (FGFR1): 10%
%Inh (FGFR2): 17%
%Inh (FGFR3): 33%
%Inh (FGFR4): 25%
%Inh (FGR): 47%
%Inh (FLT1): 33%
%Inh (FLT3-autoinhibited): 21%
%Inh (FLT3): 0%
%Inh (FLT4): 12%
%Inh (FRK): 92.9%
%Inh (FYN): 22%
%Inh (GAK): 14%
%Inh (GCN2(Kin.Dom.2,S808G)): 0%

NC(=O)c1sc(-n2cnc3ccccc32)cc1OCc1ccccc1F [GSK1024306]
%Inh (ERK4): 0%
%Inh (ERK5): 0%
%Inh (ERK8): 26%
%Inh (ERN1): 0%
%Inh (FAK): 0%
%Inh (FER): 20%
%Inh (FES): 0%
%Inh (FGFR1): 0%
%Inh (FGFR2): 0%
%Inh (FGFR3): 4%
%Inh (FGFR4): 19%
%Inh (FGR): 0%
%Inh (FLT1): 40%
%Inh (FLT3-autoinhibited): 2%
%Inh (FLT3): 0%
%Inh (FLT4): 27%
%Inh (FRK): 11%
%Inh (FYN): 24%
%Inh (GAK): 24%
%Inh (GCN2(Kin.Dom.2,S808G)): 0%

COc1ccc(NC(=O)Nc2ccc(C)c(-c3ccc(C(=O)Nc4ccncc4)cc3)c2)cc1 [GSK1398475]
%Inh (ERK4): 0%
%Inh (ERK5): 0%
%Inh (ERK8): 0%
%Inh (ERN1): 0%
%Inh (FAK): 0%
%Inh (FER): 5%
%Inh (FES): 2%
%Inh (FGFR1): 0%
%Inh (FGFR2): 0%
%Inh (FGFR3): 11%
%Inh (FGFR4): 5%
%Inh (FGR): 27%
%Inh (FLT1): 26%
%Inh (FLT3-autoinhibited): 0%
%Inh (FLT3): 85%
%Inh (FLT4): 15%
%Inh (FRK): 23%
%Inh (FYN): 41%
%Inh (GAK): 0%
%Inh (GCN2(Kin.Dom.2,S808G)): 0%

C[C@@H]1CCN(C(=O)CO)C[C@@H]1N(C)c1ncnc2[nH]ccc12
%Inh (ERK4): 19%
%Inh (ERK5): 0%
%Inh (ERK8): 9%
%Inh (ERN1): 0%
%Inh (FAK): 0%
%Inh (FER): 8%
%Inh (FES): 0%
%Inh (FGFR1): 12%
%Inh (FGFR2): 7%
%Inh (FGFR3): 0%
%Inh (FGFR4): 0%
%Inh (FGR): 0%
%Inh (FLT1): 0%
%Inh (FLT3-autoinhibited): 0%
%Inh (FLT3): 0%
%Inh (FLT4): 0%
%Inh (FRK): 3%
%Inh (FYN): 0%
%Inh (GAK): 0%
%Inh (GCN2(Kin.Dom.2,S808G)): 7%

N#Cc1ccc(Oc2ccc(Nc3ncnc4cc[nH]c34)cc2Cl)cc1
%Inh (ERK4): 17%
%Inh (ERK5): 20%
%Inh (ERK8): 12%
%Inh (ERN1): 8%
%Inh (FAK): 8%
%Inh (FER): 0%
%Inh (FES): 17%
%Inh (FGFR1): 9%
%Inh (FGFR2): 1%
%Inh (FGFR3): 8%
%Inh (FGFR4): 27%
%Inh (FGR): 22%
%Inh (FLT1): 8%
%Inh (FLT3-autoinhibited): 15%
%Inh (FLT3): 10%
%Inh (FLT4): 0%
%Inh (FRK): 23%
%Inh (FYN): 20%
%Inh (GAK): 17%
%Inh (GCN2(Kin.Dom.2,S808G)): 10%

COc1ccc(-c2nc3n(c2-c2ccncc2)CCC3)cc1 [SKF-104493]
%Inh (ERK4): 0%
%Inh (ERK5): 0%
%Inh (ERK8; 1 µM): 6% and 11%
%Inh (ERN1): 0%
%Inh (FAK): 0%
%Inh (FER; 1 µM): 0% and 33%
%Inh (FES; 1 µM): 10% and 0%
%Inh (FGFR1): 0%
%Inh (FGFR2): 0%
%Inh (FGFR3; 1 µM): 0% and 9%
%Inh (FGFR4): 8%
%Inh (FGR; 1 µM): 19% and 8%
%Inh (FLT1; 1 µM): 6% and 11%
%Inh (FLT3-autoinhibited; 1 µM): 22% and 0%
%Inh (FLT3; 1 µM): 9% and 0%
%Inh (FLT4): 0%
%Inh (FRK; 1 µM): 5% and 0%
%Inh (FYN; 1 µM): 0% and 28%
%Inh (GAK; 1 µM): 13% and 41%
%Inh (GCN2(Kin.Dom.2,S808G); 1 µM): 27% and 0%

C[C@H]1CC[C@@H](C(=O)Nc2ccccc2)CN1c1cc(-c2ccc3c(N)n[nH]c3c2)nc(N)n1 [GSK2283293]
%Inh (ERK4): 29%
%Inh (ERK5): 0%
%Inh (ERK8): 0%
%Inh (ERN1): 0%
%Inh (FAK): 0%
%Inh (FER): 3%
%Inh (FES): 9%
%Inh (FGFR1): 0%
%Inh (FGFR2): 5%
%Inh (FGFR3): 0%
%Inh (FGFR4): 0%
%Inh (FGR): 27%
%Inh (FLT1): 13%
%Inh (FLT3-autoinhibited): 0%
%Inh (FLT3): 0%
%Inh (FLT4): 4%
%Inh (FRK): 5%
%Inh (FYN): 0%
%Inh (GAK): 0%
%Inh (GCN2(Kin.Dom.2,S808G)): 0%
